Read-out in assay [1]: solute carrier (SLCO1B1), SLCO1B1 (gene 10599)
In words: LTEA_HepaRG_SLCO1B1: Life Technologies and Expression Analysis (LTEA) Assay for solute carrier (SLCO1B1) using HepaRG (AID 2283530). The note with it: mRNA level, 48 h; actives raise or lower the signal. In short, it runs like this:
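HepaRG, serum-free induction medium, 48 h dosing, 8-pt half-log from 100 uM, 0.5% DMSO vehicle, duplicates. Readout: SLCO1B1 mRNA, qRT-PCR, ACTB/GAPDH/POLR2A normalization; up or down fit vs DMSO.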

Read-out in assay [2]: sulfotransferase 2A1 (SULT2A1), SULT2A1 (gene 6822)
Nature of the assay: LTEA_HepaRG_SULT2A1: Life Technologies and Expression Analysis (LTEA) Assay for sulfotransferase 2A1 (SULT2A1) using HepaRG (AID 2283531). The note with it: mRNA level, 48 h; actives raise or lower the signal. The method, boiled down: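 Transcript levels of SULT2A1, quantified by qRT-PCR and normalized to three housekeeping genes, serve as the readout. Human HepaRG cultures receive test chemicals for 48 h at up to 100 uM in half-log steps, with 0.5% DMSO vehicle.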

Read-out in assay [3]: Transforming Growth Factor (TGFA), TGFA (gene 7039)
In words: LTEA_HepaRG_TGFA: Life Technologies and Expression Analysis (LTEA) Assay for Transforming Growth Factor (TGFA) using HepaRG (AID 2283532). The note with it: mRNA level, 48 h; actives raise or lower the signal. The method, boiled down:
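Differentiated HepaRG cells exposed 48 hours in serum-free induction medium, 0.5% DMSO vehicle, 8-point half-log series from 100 uM, in duplicate. TGFA mRNA by TaqMan qRT-PCR, normalised to ACTB, GAPDH, POLR2A; bidirectional fit versus DMSO.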

Read-out in assay [4]: Transforming Growth Factor (TGFB1), TGFB1 (gene 7040)
Nature of the assay: LTEA_HepaRG_TGFB1: Life Technologies and Expression Analysis (LTEA) Assay for Transforming Growth Factor (TGFB1) Transporter using HepaRG (AID 2283533). The note with it: mRNA level, 48 h; actives raise or lower the signal. In short, it runs like this:
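HepaRG, 48 h post-plating, switched to serum-free induction medium; chemicals 100 uM top, half-log, 8 pts, 0.5% DMSO, dup; 48 h exposure; RNA → Fluidigm TaqMan qRT-PCR; norm ACTB/GAPDH/POLR2A; bidirectional fit vs DMSO.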

Read-out in a further assay: TIMP1, TIMP1 (gene 7076)
Nature of the assay: LTEA_HepaRG_TIMP1: Life Technologies and Expression Analysis (LTEA) Assay for TIMP1 using HepaRG (AID 2283534).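 Further: TaqMan qRT-PCR signal normalized to ACTB GAPDH and POLR2A housekeeping genes.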 The note with it: mRNA level, 48 h; actives raise or lower the signal. The method, boiled down:
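Readout is TIMP1 mRNA level measured by qRT-PCR and normalized to three housekeeping genes. Human HepaRG cells were treated for 48 h in duplicate at eight concentrations up to 100 uM (0.5% DMSO); gain or loss fitted against DMSO.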

Read-out in assay [5]: Tumor necrosis factor receptor 1 (TNFRSF1A), TNFRSF1A (gene 7132)
In words: LTEA_HepaRG_TNFRSF1A: Life Technologies and Expression Analysis (LTEA) Assay for Tumor necrosis factor receptor 1 (TNFRSF1A) using HepaRG (AID 2283535). The note with it: mRNA level, 48 h; actives raise or lower the signal. The method, boiled down: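 Read-out is TNFRSF1A transcript level by TaqMan qRT-PCR, normalized to three housekeeping genes, scored as gain or loss of signal versus 0.5% DMSO. Human HepaRG cells received test chemicals for 48 h at up to 100 uM (half-log series).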

Read-out in assay [6]: Thyroid Hormone Responsive (THRSP), THRSP (gene 7069)
Nature of the assay: LTEA_HepaRG_THRSP: Life Technologies and Expression Analysis (LTEA) Assay for Thyroid Hormone Responsive (THRSP) using HepaRG (AID 2283536). The note with it: mRNA level, 48 h; actives raise or lower the signal. In short, it runs like this: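 Differentiated HepaRG cells treated 48 h in serum-free induction medium with 8 half-log concentrations up to 100 uM (0.5% DMSO), duplicates. THRSP mRNA by TaqMan qRT-PCR normalised to ACTB, GAPDH, POLR2A; bidirectional fit versus DMSO.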

Read-out in assay [7]: Cellular tumor antigen p53 (Homo sapiens) (UniProt P04637)
Nature of the assay: LTEA_HepaRG_TP53: Life Technologies and Expression Analysis (LTEA) Assay for Tumor Protein P53 (TP53) using HepaRG (AID 2283537). The note with it: mRNA level, 48 h; actives raise or lower the signal. The method, boiled down:
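Gain or loss of TP53 mRNA signal is scored relative to 0.5% DMSO after 48 h chemical treatment of HepaRG liver cells, tested in duplicate at eight half-log concentrations up to 100 uM.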

Read-out in assay [8]: UDP glucuronosyltransferase (UGT1A1), UGT1A1 (gene 54658)
Nature of the assay: LTEA_HepaRG_UGT1A1: Life Technologies and Expression Analysis (LTEA) Assay for UDP glucuronosyltransferase (UGT1A1) using HepaRG (AID 2283538). The note with it: mRNA level, 48 h; actives raise or lower the signal. The method, boiled down:
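Differentiated human HepaRG cells in serum-free induction medium were exposed in duplicate for 48 h to eight half-log concentrations up to 100 uM in 0.5% DMSO. UGT1A1 mRNA was quantified by TaqMan qRT-PCR, normalized to ACTB, GAPDH and POLR2A, and fitted bidirectionally against DMSO.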

Read-out in assay [9]: UDP glucuronosyltransferase (UGT1A6), UGT1A6 (gene 54578)
Nature of the assay: LTEA_HepaRG_UGT1A6: Life Technologies and Expression Analysis (LTEA) Assay for UDP glucuronosyltransferase (UGT1A6) using HepaRG (AID 2283539). The note with it: mRNA level, 48 h; actives raise or lower the signal. The method, boiled down:
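HepaRG, 48 h post-plating switch to serum-free induction medium; chemical 48 h, 100 uM top, half-log x8, duplicate, 0.5% DMSO. Phenobarbital 1mM induction control. UGT1A6 mRNA by TaqMan qRT-PCR; gain/loss fit vs DMSO.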

Read-out in assay [10]: X-box binding protein 1 (XBP1), XBP1 (gene 7494)
Nature of the assay: LTEA_HepaRG_XBP1: Life Technologies and Expression Analysis (LTEA) Assay for X-box binding protein 1 (XBP1) using HepaRG (AID 2283540). The note with it: mRNA level, 48 h; actives raise or lower the signal. In short, it runs like this:
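Transcript levels of XBP1, measured by qRT-PCR and normalised to three housekeeping genes, were fitted bidirectionally relative to 0.5% DMSO controls. Human HepaRG cells received eight-point half-log dilutions from 100 uM for 48 h.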

A short description of assay [11]: LTEA_HepaRG_LDH_cytotoxicity: Cytotoxicity Assessment in the Life Technologies and Expression Analysis (LTEA) Assay (AID 2283563; active means hit-call score of the fitted dose curve at least 0.9, where 1 is the maximum;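 on AC50: LDH activity released into spent culture medium as a marker of cell death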). In short, it runs like this:
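Cells were thawed and plated for 48 h. Medium was then replaced with serum-free induction medium. Chemicals (8 half-log points, maximum 100 uM, 0.5% DMSO) were added in duplicate for 48 h, after which spent medium was assayed for LDH.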

Assay [12] in a line: ATG_XTT_Cytotoxicity: Cytotoxicity Assessment in the Attagene TRANS-FACTORIAL HepG2 Assay (AID 2283584; active means hit-call score of the fitted dose curve at least 0.9, where 1 is the maximum). In short, it runs like this:
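Cells: human HepG2, transiently transfected with MRTU reporter constructs. Exposure 24 h. Readout: XTT, cell number. Baseline/neg ctrl DMSO; loss-of-signal scored.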

A short description of assay [13]: TOX21_p53_BLA_p2_viability: Viability Assessment in the Tox21 HCT-116 p53 Agonism Beta-lactamase Assay, Phase 2 (AID 2283591; active means hit-call score of the fitted dose curve at least 0.9, where 1 is the maximum;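 further: compound exposure lasted 16 h at 37 °C; actives lower the ATP signal meaning cytotoxicity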). In short, it runs like this:
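HCT116 p53-bla cells, 4000/well, dosed after 5 h plating (217-fold dilution of DMSO stocks) and incubated 16 h at 37C. Viability taken as cellular ATP by CellTiter-Glo luminescence after 30 min RT; signal loss marks cytotoxicity.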

Assay [14] concerns the target Cellular tumor antigen p53 (Homo sapiens) (UniProt P04637). Nature of the assay: TOX21_p53_BLA_p2_ratio: Tox21 HCT-116 p53 Agonism Beta-lactamase Assay, Ratio, Phase 2 (AID 2283592; active means hit-call score of the fitted dose curve at least 0.9, where 1 is the maximum). The method, boiled down: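 HCT116 p53-bla; 4000 cells/well; 5 h pre-incubation; cpd in DMSO, 217-fold dilution; 16 h 37C/5% CO2; CCF4-AM 2 h RT; Ex 405, Em 460/530 ratio; DMSO = baseline; positive fitting direction.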

Assay [15] is described as follows: TOX21_p53_BLA_p3_viability: Viability Assessment in the Tox21 HCT-116 p53 Agonism Beta-lactamase Assay, Phase 3 (AID 2283593; active means hit-call score of the fitted dose curve at least 0.9, where 1 is the maximum;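 further: cells exposed to compound for 16 h before reading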). The method, boiled down: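 HCT116 cells, 4000/well, dosed 5 h after plating by pin transfer (217-fold dilution from DMSO stock) and incubated 16 h at 37C, 5% CO2. Viability read as ATP luminescence with CellTiter-Glo after 30 min at room temperature.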

The target of assay [16] is Cellular tumor antigen p53 (Homo sapiens) (UniProt P04637). In words: TOX21_p53_BLA_p3_ratio: Tox21 HCT-116 p53 Agonism Beta-lactamase Assay, Ratio, Phase 3 (AID 2283596; active means hit-call score of the fitted dose curve at least 0.9, where 1 is the maximum). In short, it runs like this: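 HCT116 p53-bla cells (4000/well) given compound in DMSO (217-fold dilution) after 5 h, incubated 16 h at 37C. CCF4-AM substrate 2 h at room temperature; 460/530 nm emission ratio, gain fitted against DMSO.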

The nature of assay [17]: TOX21_p53_BLA_p4_viability: Viability Assessment in the Tox21 HCT-116 p53 Agonism Beta-lactamase Assay, Phase 4 (AID 2283597; active means hit-call score of the fitted dose curve at least 0.9, where 1 is the maximum;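 further: hits lower the luminescence signal meaning cytotoxicity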). The method, boiled down:
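Cells plated, 5 h pre-incubation; DMSO compounds pinned (217-fold dilution); 16 h, 37C/5% CO2; CCF4-AM 2 h RT; CellTiter-Glo 30 min RT; luminescence read.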

Assay [18] concerns the target Cellular tumor antigen p53 (Homo sapiens) (UniProt P04637). In words: TOX21_p53_BLA_p5_ratio: Tox21 HCT-116 p53 Agonism Beta-lactamase Assay, Ratio, Phase 5 (AID 2283599; active means hit-call score of the fitted dose curve at least 0.9, where 1 is the maximum). In short, it runs like this: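 HCT-116 p53-bla cells (4000/well) plated 5 h, dosed with compound (217-fold DMSO dilution) for 16 h at 37 C; CCF4-AM substrate 2 h at room temperature. Activity is the 460/530 nm emission ratio (405 nm excitation), fitted in gain-of-signal direction versus DMSO.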

Assay [19] is described as follows: TOX21_p53_BLA_p5_viability: Viability Assessment in the Tox21 HCT-116 p53 Agonism Beta-lactamase Assay, Phase 5 (AID 2283600; active means hit-call score of the fitted dose curve at least 0.9, where 1 is the maximum). In short, it runs like this: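 4000 cells/well; 5 h pre-incubation; DMSO compounds pin-transferred, 217-fold dilution; 16 h, 37C/5% CO2; CCF4-AM 2 h RT; CellTiter-Glo 30 min RT; luminescence.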

Results filed as inconclusive are left out. The source made the active and inactive calls. How the source made its calls, unless noted: active means hit-call score of the fitted dose curve at least 0.9, where 1 is the maximum; inactive means score below 0.9.

Cellular tumor antigen p53 (Homo sapiens), sequence (P04637 whole entry, looked up): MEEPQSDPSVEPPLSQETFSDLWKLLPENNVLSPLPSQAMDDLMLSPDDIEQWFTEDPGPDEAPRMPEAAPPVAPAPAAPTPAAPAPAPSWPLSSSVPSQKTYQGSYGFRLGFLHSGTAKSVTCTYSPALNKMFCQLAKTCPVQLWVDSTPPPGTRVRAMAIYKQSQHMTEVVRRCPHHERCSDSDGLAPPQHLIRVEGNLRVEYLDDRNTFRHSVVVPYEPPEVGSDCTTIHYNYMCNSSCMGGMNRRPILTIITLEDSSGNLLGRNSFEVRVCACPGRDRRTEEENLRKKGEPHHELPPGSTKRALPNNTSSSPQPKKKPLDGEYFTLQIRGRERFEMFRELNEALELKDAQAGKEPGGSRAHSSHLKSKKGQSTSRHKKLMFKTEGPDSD

On to `CCC(C)N(C)C(=O)c1cc2ccccc2c(-c2ccccc2Cl)n1` (centres undefined), for which the outcome in [1] was “inactive”; in [3], “inactive”; in [4] it was “inactive”; with TIMP1, TIMP1 (gene 7076), “inactive”; in assay [5], “inactive”; in assay [6] it was “inactive”. The outcome in assay [7], in assay [9], in [10], in assay [11], in assay [12] and in assay [13] was inactive. Besides, the outcome in assay [14], in assay [15], in assay [16], in assay [17], in [18] and in [19] was inactive. Moreover, the results for the concentration at half-maximal activity (AC50) in assay [2] and in assay [8] were 8.44 µM (active) and 2.1 µM (active), respectively.

For `OCC(O)CO`, the outcome in [1] was “inactive”; in [2], “inactive”; in [3] it was “inactive”; in [4], “inactive”; with TIMP1, TIMP1 (gene 7076) it was “inactive”; in assay [5] it was “inactive”. In addition, the compound was classed as inactive in assay [7], in assay [8], in assay [9] and in [11].

`O=C1NC(=O)C(c2ccccc2)(c2ccccc2)N1`: the outcome is “inactive” in assay [1]; “inactive” in assay [3]; “inactive” in assay [4]; “inactive” in the assay with TIMP1, TIMP1 (gene 7076); “inactive” in [5]; “inactive” in [6]. The compound was called inactive in assay [9], in [11] and in [12]. Besides, the AC50 in [2] is 50 µM (active); in assay [8], 19.3 µM (active).

On to `O=C(O)c1cccnc1`, for which the outcome was “inactive” in assay [1]; “inactive” in assay [2]; “inactive” in assay [3]; “inactive” in [4]; “inactive” with TIMP1, TIMP1 (gene 7076); “inactive” in assay [5]. The compound was classed as inactive in [6], in assay [8], in [9], in assay [10], in assay [11] and in [12].

As for `CN(C)C(=O)NC1(c2ccccc2)CCN(CC[C@@]2(c3ccc(F)c(F)c3)CN(C(=O)c3ccccc3)CCO2)CC1`, the outcome is “inactive” in assay [1]; “inactive” in [3]; “inactive” in assay [4]; “inactive” in the assay with TIMP1, TIMP1 (gene 7076); “inactive” in assay [5]; “inactive” in assay [7]. Moreover, the compound was called inactive in [8], in [9], in assay [10], in assay [13], in assay [16] and in [18]. Further, in assay [19], the compound was classed as inactive. The values for the AC50 in [2], in assay [11] and in assay [17] were 25.3 µM (active), 73.5 µM (active) and 65 µM (active), respectively.

As usually defined, the AC50 is the concentration at which the activity in the assay is half-maximal.
